According to PubChem BioAssay (NCI):
Compounds without any hit were thinned out: in the full panel of roughly 83,000, 20% have a hit.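 How to read the values: 0–100, growth inhibition (40 = 60% inhibited); 0, no net growth; -100 to 0, cell death (-40 = 40% of starting cells died; -100 = all dead).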 Values without a mark were called inactive. Active and inactive are the calls of the source. How the source made its calls: active means growth percent below 10; inactive means the rest.

Experiments:
Assay in all cases: NCI-60 one-dose screen, 48 h (100 = growth as untreated, 0 = no growth, -100 = all killed)
Conditions in all cases: 10 µM unless noted
T-47D breast = tested on: T-47D breast
BT-549 breast = tested on: BT-549 breast
MDA-MB-435 melanoma = tested on: MDA-MB-435 melanoma
SW-620 colon = tested on: SW-620 colon
MCF7 breast = tested on: MCF7 breast
HCT-116 colon = tested on: HCT-116 colon
HCC-2998 colon = tested on: HCC-2998 colon
MDA-MB-468 breast = tested on: MDA-MB-468 breast
KM12 colon = tested on: KM12 colon

| Compound | growth (T-47D breast) | growth (BT-549 breast) | growth (MDA-MB-435 melanoma) | growth (SW-620 colon) | growth (MCF7 breast) | growth (HCT-116 colon) | growth (HCC-2998 colon) | growth (MDA-MB-468 breast) | growth (KM12 colon) |
| --- | --- | --- | --- | --- | --- | --- | --- | --- | --- |
| C=CC[N+](C)(C)CCn1c2ccccc2c2nc3cc(C)c(C)cc3nc21 | 99.9% | 54.6% | 99.6% | 94.6% | 80% | 98.4% | 96.2% | -2.23% (active) |  |
| COc1ccc(C(=O)/C=C/c2ccc(OCc3ccc(F)cc3)c(OC)c2)cc1OC | 26.8% | -1.79% (active) | 7.77% (active) | 7.65% (active) | 7.56% (active) | 8.63% (active) | 16.8% | 8.91% (active) | 14% |
| COc1cc2c(c(OC)c1OC)C(=O)CC(c1cccc(NC(=O)c3cc(NC(=O)[C@H](C)N)ccc3Cl)c1)O2 (some centres not stated) | 18.5% | -5.64% (active) | 2.82% (active) | 18.5% | 13.8% | 23.4% | 81% | 9.2% (active) | 41.7% |
| O=C(COc1ccc(NC(=O)Nc2ccc(Cl)cc2)cc1)N/N=C/c1ccccc1 | -81.6% (active) | -51.4% (active) | -88.5% (active) | -75.2% (active) | -78.6% (active) | -40% (active) | -77.4% (active) | -94.4% (active) | -70.3% (active) |
| COc1cc2oc(-c3cccc(C(=O)Nc4ccc(Cl)cc4)c3)cc(=O)c2c(OCCNC(=O)[C@H](CCC(=O)OC(C)(C)C)NC(=O)OC(C)(C)C)c1OC | 78.7% | 100% | 100% | 112% | 83% | 95.6% | 118% | 105% | 102% |
| CN(C)CCCNC(=O)c1cc(NC(=O)c2cc(NC(=O)c3ccc(/C=C/c4ccccc4)cc3)cn2C)cn1C | 54.5% | 69.2% | 58.6% | 7.42% (active) | -85.9% (active) | 0.824% (active) | 42.3% | 37.4% | -16.5% (active) |
| O=C(/C=C/Nc1ccc2oc(=O)ccc2c1)c1cc2cc(Br)ccc2oc1=O | 94.4% | 87.9% | 103% | 105% |  | 101% | 113% | 98.9% | 111% |
| Cn1cc(-c2cc(N)n3nc(-c4cn(C)c5ncccc45)cc3n2)c2cccnc21 | 89% | 62.5% | 92.9% | 71.7% |  | 62.7% | -55.5% (active) | 45% | 87.8% |
| C/C(=N\N=C1/C(=O)Nc2ccc(Cl)cc21)c1ccc2c(c1)Nc1ccccc1S2 | 11.9% | -32.1% (active) | -35.2% (active) | -27.8% (active) | -9.38% (active) | -43% (active) | -48.2% (active) | 2.73% (active) |  |
| COc1ccc(-c2ccnc(SCc3cc4cc(OC)ccc4[nH]c3=O)n2)cc1 | 2.83% (active) | -3.12% (active) | 1.18% (active) | 22.2% |  | 11% | 35% | -26.3% (active) | 24.2% |
| CC(=O)c1cccc(NC(=O)CCC(=O)NS(=O)(=O)c2ccc(C)cc2)c1 | 106% | 107% | 112% | 111% |  | 101% | 117% | 122% | 104% |
| CCCSc1nc(Nc2ccc(S(N)(=O)=O)cc2)c(C#N)c(-c2cc(OC)c(OC)c(OC)c2)n1 | -11.4% (active) | 16.5% | 23% | 30% |  | 11.4% | 43.6% |  | 12.7% |
| CCOC(=O)c1ccc(Nc2nc(NN)nc(-c3ccc(OC)cc3)c2C#N)cc1 | 84.9% | 116% | 62.6% | 104% |  | 101% | 81% | 119% | 93.9% |
| CC12CC[C@@H]3[C@]4(C)COC(c5cn[nH]c5-c5ccc(Cl)cc5)O[C@@H]4CC[C@@]3(C)[C@@H]1CC(C1=CCOC1=O)O2 (some centres not stated) | 6.42% (active) | 5.38% (active) | 47.7% | 49.4% |  | 25.1% | 58% | 0.753% (active) | 31.9% |
| Cc1nc(Nc2ncc(C(=O)Nc3c(C)cccc3Cl)s2)cc(N2CCN(CCCNC(=O)COc3ccc(C4CCC(=O)NC4=O)cc3)CC2)n1 (configuration not stated) | 64.1% | 68.5% | 81% | 118% |  | 42.2% | 114% | -23.4% (active) | 82% |
| COc1ccc(-c2ccc(SCC(=O)NCCc3ccc(S(N)(=O)=O)cc3)nn2)cc1 | 51% | 60.5% | 92.2% | 103% |  | 70.4% | 94.9% | 33.9% | 96.3% |

| Compound | growth (T-47D breast) | growth (BT-549 breast) | growth (MDA-MB-435 melanoma) | growth (SW-620 colon) | growth (MCF7 breast) | growth (HCT-116 colon) | growth (HCC-2998 colon) | growth (MDA-MB-468 breast) | growth (KM12 colon) |
| --- | --- | --- | --- | --- | --- | --- | --- | --- | --- |
| COc1ccc(-c2nc3cc(C)ccc3n2CC(=O)N=Nc2c(O)[nH]c3ccc(Cl)cc23)cc1 | 2.44% (active) | -43.7% (active) | -7.28% (active) | 12.4% |  | -65.4% (active) | -1.72% (active) | -42.6% (active) | 9.61% (active) |
| COc1ccc2c(c1)c(-c1cc3nc(-c4cn(C)c5ncc(Br)cc45)cc(N)n3n1)cn2C | -60.3% (active) | -78.5% (active) | -67.3% (active) | -64.1% (active) |  | -100% (active) | -94.3% (active) | -81.4% (active) | -61% (active) |
| C=C1CC[C@@H]2[C@]3(C)COC(c4cn[nH]c4-c4ccc(F)cc4)O[C@@H]3CC[C@@]2(C)[C@@H]1C/C=C1/C(=O)OCC1O (some centres not stated) | 11.6% | -93.4% (active) | -62.2% (active) | -60.7% (active) |  | -88.9% (active) | -95.3% (active) | -82.4% (active) | -44.3% (active) |
| O=C(N1c2ccccc2Sc2ccccc21)n1ccc2cccnc21 | 27.7% | 60.2% | 19.7% | 58.4% |  | 34.9% | 85.1% | 51.8% | 49.2% |
| C=C1CC[C@@H]2[C@]3(C)COC(c4cn[nH]c4-c4cccc(Br)c4)O[C@@H]3CC[C@@]2(C)[C@@H]1C/C=C1/C(=O)OCC1O (some centres not stated) | -6.99% (active) | -94.2% (active) | -50.2% (active) | -81.1% (active) |  | -95.9% (active) | -100% (active) | -95.4% (active) | -67.1% (active) |
| CCCSc1nc(Nc2ccc(S(N)(=O)=O)cc2)c(C#N)c(-c2ccc(Cl)cc2)n1 | 86.5% | 77.7% | 48% | 37.6% |  | -67.1% (active) | 8.65% (active) | 17.3% | 41.7% |
| Cc1sc2c(c1C)C(c1ccc(Cl)cc1)=N[C@@H](CC(=O)NCCCCCNC(=O)COc1ccc(C3CCC(=O)NC3=O)cc1)c1nnc(C)n1-2 (some centres not stated) | -10.6% (active) | -0.134% (active) | 20.3% | 23.1% |  | 20% | -10.8% (active) | -20.8% (active) | 13.9% |
| Cn1cc(-c2cc3nc(-c4cn(C)c5ncccc45)cc(N)n3n2)c2ccccc21 | 35.1% | -34.7% (active) | 29.7% | 20.2% |  | -20% (active) | 5.15% (active) | -24.7% (active) | 36.2% |
| O=c1[nH]c2ccc(Cl)cc2cc1CSc1nccc(-c2ccc(Cl)cc2)n1 | 41.6% | 23.9% | 76.5% | 73.4% |  | 30.3% | 61.7% | 29.7% | 69.7% |
| COc1ccc(/C=C/c2nc3ccccc3c(=O)n2CC(=O)Nc2ccc(OC)cc2)cc1 | 66.4% | 72.5% | 96.4% | 84.4% |  | 32.1% | 95.6% | 91.1% | 79.6% |
| COc1ccc2c(c1)c(-c1cc3nc(-c4cn(C)c5ncccc45)cc(N)n3n1)cn2C | -48.5% (active) | -84.7% (active) | -62.4% (active) | -70.4% (active) |  | -89% (active) | -100% (active) | -89.6% (active) | -69.3% (active) |
| CCCCSc1nc(Nc2ccc(S(N)(=O)=O)cc2)c(C#N)c(-c2cc(OC)c(OC)c(OC)c2)n1 | 15.2% | 44.3% | 33% | 48.6% |  | 21.8% | 65% | 61.2% | 26.6% |
| COc1ccc(-c2ccnc(SCc3cc4ccccc4[nH]c3=O)n2)cc1 | 70.2% | 29.7% | 1.7% (active) | 35.1% |  | 31% | 59.6% | 6.26% (active) | 57.3% |
| CC1=C(C#N)C2=NNCC(c3ccccc3)=NN2C(c2ccccc2)=C1 | 98.8% | 104% | 106% | 98% |  | 101% | 118% | 124% | 107% |
| COc1ccc2[nH]c(=O)c(CSc3nccc(-c4ccc(OC)c(OC)c4)n3)cc2c1 | -2.81% (active) | -43.8% (active) | 11.4% | 44.5% |  | 8.21% (active) | 26.3% | -12.3% (active) | 32.2% |
